Reference: PubChem BioAssay (NCI)
This is part of a sample that, as a whole, favours compounds with a hit. Of some 79,000 tested, about 15% had one in any assay. Active and inactive are the calls of the source. No stated cut-off is given here; in the data, active means growth inhibition above about 70%; inactive means the rest.

Assay: NCI Yeast Anticancer Drug Screen. Data for the rad18 strain (AID 177)
Conditions: S. cerevisiae rad18 mutant growth inhibition, stronger effect = higher value
Description: Growth inhibition of yeast strains with defined genetic alterations is measured as a screen for potential anti-cancer activity. Selected strains with alterations in DNA damage repair or cell cycle control were exposed to compounds and growth inhibition was measured relative to vehicle treated controls. The strain used in this assay is rad18

| Compound | growth inhibition (at 1.2 µM) | growth inhibition (at 3.7 µM) | growth inhibition (at 11.0 µM) | growth inhibition (at 33.0 µM) | growth inhibition (at 100.0 µM) |
| --- | --- | --- | --- | --- | --- |
| O=C(CCCN1CCC(O)(c2ccc(Cl)cc2)CC1)c1ccc(F)cc1 | 37% (inactive) | 37% (inactive) | 44% (inactive) | 58% (inactive) | 64% (inactive) |
| C/C(=N/NC(=S)N1CCCCCC1)c1cccc(/C(C)=N\NC(=S)N2CCCCCC2)n1 | 10% (inactive) | 26% (inactive) | 46% (inactive) | 67% (inactive) | 70% (active) |
| N#Cc1ccc(C2NN=CC23C(=O)c2ccccc2OC3c2ccccc2)cc1 (stereo not given) | -3% (inactive) | -4% (inactive) | -3% (inactive) | -16% (inactive) | -1% (inactive) |
| O=C1c2ccccc2C(=O)c2c(NC3CCCCC3)ccc(Nc3ccc(S(=O)(=O)O)cc3)c21 | -2% (inactive) | -13% (inactive) | -1% (inactive) | 40% (inactive) | 46% (inactive) |
| CCCCN1C(=O)N(c2ccc(OCC)cc2)C2N(CCCC)C1C(C)(C)C2(C)C (stereo not given) | -7% (inactive) | 0% (inactive) | 27% (inactive) | 74% (active) | 93% (active) |
| COc1cc2c3c(cccc3c1)C(=O)N(CCN(C)C)C2=O | -34% (inactive) | -18% (inactive) | -23% (inactive) | -15% (inactive) | -27% (inactive) |
| FC(F)(F)c1cc(NC(=S)N2c3ccccc3-n3cccc3C2c2cccnc2)cc(C(F)(F)F)c1 (stereo not given) | -1% (inactive) | -6% (inactive) | 0% (inactive) | -2% (inactive) | -2% (inactive) |
| N#CSc1ccc(S(N)(=O)=O)cc1 | -47% (inactive) | -45% (inactive) | -57% (inactive) | 28% (inactive) | 81% (active) |
